Source: the supplement of paper PMC8728848
Only a selection was taken, and the strongest signals are over-represented in it overall.

What was measured:
Assay in all cases: glycan array binding signal (z-score within array); higher = stronger binding
Settings in all cases: glycan notation: IUPAC condensed, linker removed
[1] = target: Fuc(a1-2)Gal(b1-3)GlcNAc6S
In short: (§1)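 Glycan array data were curated from 3228 arrays in the Consortium for Functional Glycomics database and kept only where the protein sequence was available. Glycan names were converted to IUPAC-condensed notation, and columns mapping to the same glycan were averaged. The binding signal is a within-array Z-score, averaged across arrays of the same protein sequence at different concentrations or buffers and across linkers. Negative Z-scores can be read as non-binding.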

[2] = target: Fuc(a1-2)Gal(b1-4)GlcNAc(b1-3)Gal(b1-4)GlcNAc(b1-2)Man(a1-3)[Fuc(a1-2)Gal(b1-4)GlcNAc(b1-3)Gal(b1-4)GlcNAc(b1-2)Man(a1-6)]Man(b1-4)GlcNAc(b1-4)GlcNAc
In short: as §1

[3] = target: Fuc(a1-2)Gal(b1-4)[Fuc(a1-3)]GlcNAc(b1-2)[Fuc(a1-2)Gal(b1-4)[Fuc(a1-3)]GlcNAc(b1-4)]Man(a1-3)[Fuc(a1-2)Gal(b1-4)[Fuc(a1-3)]GlcNAc(b1-2)Man(a1-6)]Man(b1-4)GlcNAc(b1-4)GlcNAc
In short: as §1

[4] = target: Fuc(a1-2)[Gal(a1-3)]Gal(b1-3)GlcNAc
In short: as §1

[5] = target: Fuc(a1-2)[Gal(a1-3)]Gal(b1-4)GlcNAc(b1-2)Man
In short: as §1

[6] = target: Fuc(a1-2)[Gal(a1-3)]Gal(b1-4)GlcNAc(b1-6)GalNAc
In short: as §1

[7] = target: Fuc(a1-2)[GalNAc(a1-3)]Gal(b1-4)GlcNAc(b1-2)Man(a1-3)[Fuc(a1-2)[GalNAc(a1-3)]Gal(b1-4)GlcNAc(b1-2)Man(a1-6)]Man(b1-4)GlcNAc(b1-4)GlcNAc
In short: as §1

[8] = target: Fuc(a1-2)[GalNAc(a1-3)]Gal(b1-4)GlcNAc(b1-6)GalNAc
In short: as §1

[9] = target: Gal(a1-3)Gal(b1-3)GlcNAc
In short: as §1

[10] = target: Gal(a1-3)Gal(b1-3)GlcNAc(b1-2)Man(a1-3)[Gal(a1-3)Gal(b1-3)GlcNAc(b1-2)Man(a1-6)]Man(b1-4)GlcNAc(b1-4)GlcNAc
In short: as §1

[11] = target: Gal(a1-4)Gal(b1-4)GlcNAc(b1-3)Gal(b1-4)Glc
In short: as §1

[12] = target: Gal(b1-3)Gal(b1-4)GlcNAc
In short: as §1

[13] = target: Gal(b1-3)GlcNAc(a1-6)Gal(b1-4)GlcNAc
In short: as §1

[14] = target: Gal(b1-3)GlcNAc6S
In short: as §1

[15] = target: Gal(b1-3)[Neu5Ac(a2-6)]GlcNAc(b1-4)Gal(b1-4)Glc
In short: as §1

[16] = target: Gal(b1-4)GlcNAc(b1-2)[Gal(b1-4)GlcNAc(b1-6)]Man(a1-6)[Gal(b1-4)GlcNAc(b1-2)Man(a1-3)]Man(b1-4)GlcNAc(b1-4)GlcNAc
In short: as §1

[17] = target: Gal(b1-4)GlcNAc6P
In short: as §1

[18] = target: Gal3S(b1-3)[Fuc(a1-4)]GlcNAc
In short: as §1

[19] = target: Gal6S(b1-4)Glc
In short: as §1

[20] = target: GalNAc(b1-3)Gal(a1-4)Gal(b1-4)GlcNAc(b1-3)Gal(b1-4)Glc
In short: as §1

[21] = target: GalNAc(b1-3)GalNAc
In short: as §1

[22] = target: GalNAc(b1-3)GlcNAc
In short: as §1

[23] = target: Man(a1-2)Man(a1-3)[Man(a1-2)Man(a1-6)]Man(a1-6)[Man(a1-2)Man(a1-2)Man(a1-3)]Man(b1-4)GlcNAc(b1-4)GlcNAc
In short: as §1

[24] = target: Man(a1-3)[Man(a1-6)]Man(a1-6)[Man(a1-2)Man(a1-3)]Man(b1-4)GlcNAc(b1-4)GlcNAc
In short: as §1

[25] = target: Man(a1-3)[Man(a1-6)]Man(a1-6)[Man(a1-3)]Man(b1-4)GlcNAc(b1-4)GlcNAc
In short: as §1

[26] = target: Neu5Ac(a2-3)Gal(b1-3)GlcNAc(b1-3)GalNAc
In short: as §1

[27] = target: Neu5Ac(a2-3)Gal(b1-4)GlcNAc(b1-2)Man(a1-3)[Neu5Ac(a2-3)Gal(b1-4)GlcNAc(b1-2)Man(a1-6)]Man(b1-4)GlcNAc(b1-4)GlcNAc
In short: as §1

[28] = target: Neu5Ac(a2-3)Gal(b1-4)GlcNAc(b1-2)Man(a1-3)[Neu5Ac(a2-3)Gal(b1-4)GlcNAc(b1-2)Man(a1-6)]Man(b1-4)GlcNAc(b1-4)[Fuc(a1-6)]GlcNAc
In short: as §1

[29] = target: Neu5Ac(a2-3)Gal(b1-4)GlcNAc(b1-3)Gal(b1-4)GlcNAc(b1-2)Man(a1-3)[Neu5Ac(a2-3)Gal(b1-4)GlcNAc(b1-3)Gal(b1-4)GlcNAc(b1-2)Man(a1-6)]Man(b1-4)GlcNAc(b1-4)GlcNAc
In short: as §1

[30] = target: Neu5Ac(a2-3)Gal(b1-4)GlcNAc(b1-3)Gal(b1-4)GlcNAc(b1-3)GalNAc
In short: as §1

[31] = target: Neu5Ac(a2-3)Gal(b1-4)GlcNAc(b1-3)[Neu5Ac(a2-3)Gal(b1-4)GlcNAc(b1-6)]GalNAc
In short: as §1

[32] = target: Neu5Ac(a2-3)Gal(b1-4)[Fuc(a1-3)]GlcNAc(b1-3)Gal(b1-4)GlcNAc
In short: as §1

[33] = target: Neu5Ac(a2-3)Gal(b1-4)[Fuc(a1-3)]GlcNAc(b1-3)GalNAc
In short: as §1

[34] = target: Neu5Ac(a2-3)[GalNAc(b1-4)]Gal(b1-4)GlcNAc
In short: as §1

[35] = target: Neu5Ac(a2-6)Gal(b1-4)GlcNAc(b1-2)Man(a1-3)Man(b1-4)GlcNAc(b1-4)GlcNAc
In short: as §1

[36] = target: Neu5Ac(a2-6)Gal(b1-4)GlcNAc(b1-2)Man(a1-3)[Man(a1-6)]Man(b1-4)GlcNAc(b1-4)GlcNAc
In short: as §1

[37] = target: Neu5Ac(a2-6)Gal(b1-4)GlcNAc(b1-2)Man(a1-3)[Neu5Ac(a2-3)Gal(b1-4)GlcNAc(b1-2)Man(a1-6)]Man(b1-4)GlcNAc(b1-4)GlcNAc
In short: as §1

[38] = target: Neu5Ac(a2-6)Gal(b1-4)GlcNAc(b1-2)Man(a1-3)[Neu5Ac(a2-6)Gal(b1-4)GlcNAc(b1-2)Man(a1-6)]Man(b1-4)GlcNAc(b1-4)[Fuc(a1-6)]GlcNAc
In short: as §1

[39] = target: Neu5Ac(a2-6)Gal(b1-4)GlcNAc(b1-2)Man(a1-6)Man(b1-4)GlcNAc(b1-4)GlcNAc
In short: as §1

[40] = target: Neu5Ac(a2-6)Gal(b1-4)GlcNAc(b1-2)Man(a1-6)[Gal(b1-4)GlcNAc(b1-2)Man(a1-3)]Man(b1-4)GlcNAc(b1-4)GlcNAc
In short: as §1

[41] = target: Neu5Ac(a2-6)Gal(b1-4)GlcNAc(b1-2)Man(a1-6)[GlcNAc(b1-2)Man(a1-3)]Man(b1-4)GlcNAc(b1-4)GlcNAc
In short: as §1

[42] = target: Neu5Ac(a2-6)Gal(b1-4)GlcNAc(b1-2)Man(a1-6)[Man(a1-3)]Man(b1-4)GlcNAc(b1-4)GlcNAc
In short: as §1

[43] = target: Neu5Ac(a2-6)Gal(b1-4)GlcNAc(b1-3)Gal(b1-4)GlcNAc(b1-3)[Neu5Ac(a2-6)Gal(b1-4)GlcNAc(b1-3)Gal(b1-4)GlcNAc(b1-6)]GalNAc
In short: as §1

[44] = target: Neu5Ac(a2-6)Gal(b1-4)GlcNAc(b1-3)Gal(b1-4)[Fuc(a1-3)]GlcNAc(b1-3)Gal(b1-4)[Fuc(a1-3)]GlcNAc
In short: as §1

[45] = target: Neu5Ac(a2-6)Gal(b1-4)GlcNAc(b1-3)[Neu5Ac(a2-6)Gal(b1-4)GlcNAc(b1-6)]GalNAc
In short: as §1

[46] = target: Neu5Ac(a2-6)Gal(b1-4)GlcNAc(b1-6)GalNAc
In short: as §1

[47] = target: Neu5Ac(a2-6)GlcNAc(b1-4)GlcNAc(b1-4)GlcNAc
In short: as §1

[48] = target: Neu5Ac(a2-8)Neu5Ac(a2-3)[Gal(b1-3)GalNAc(b1-4)]Gal(b1-4)Glc
In short: as §1

[49] = target: Neu5Gc(a2-3)Gal(b1-4)GlcNAc(b1-3)Gal(b1-4)GlcNAc(b1-2)Man(a1-3)[Neu5Gc(a2-3)Gal(b1-4)GlcNAc(b1-3)Gal(b1-4)GlcNAc(b1-2)Man(a1-6)]Man(b1-4)GlcNAc(b1-4)GlcNAc
In short: as §1

B1: SialidaseA (Arthrobacter ureafaciens) (protein)
chain: MRSNSTSAPSLVRRAATGVLTCAVSIGLLAGLGLPAQAAPTPPNSPTLPPGSFSETNLAADRTAANFFYRIPALTYLGNDVVLAAWDGRPGSAADAPNPNSIVQRRSTDGGKTWGPVQVIAAGHVADASGPRYGYSDPSYIYDAEANKVFAFFVYSKDQGFGGSQFGNDDADRNVISSAVIESSDAGVTWSQPRLITSVTKPGTSKTNPAAGDVRSNFASSGEGIQLKYGPHKGRLIQQYAGDVRQADGSNKIQAYSVYSDDHGVTWHKGANVGDRMDENKTVELSDGRVLLNSRDNANRGYRKVAVSTDGGATYGPVSQDTELPDPANNGAIARMFPNAAQGSADAKKLIFTNANSKTGRENVSARVSCDDGETWPGVRTIRSGFSAYSTVTRLADGKFGVLYEGNYTDNMPFATFDDAWLNYVCAPLAVPAVNIAPSATQEVPVTVTNQEATTLSGATATVYTPSGWSATTVPVPDVAPGASVTVTVALTAPADASGPRSLNAAFTTADGRVSQFTFTATTPVAPQVGLTITGSAPARDVAANPYQAGDVLGYTLNVKSTANVAANSVPLTGTFDSGFLPPAAPNCRYNNLAAGASYNCTTAKHTITAADMERGYFVPEATFSITSTTTPSLTKTVQFTGAAVALRDGLISADISGARTDVGRDLATRPYAAGELVPYAFTVKNTSPFVEQVVPTAGNFSPFLPAGAGNCRYLSLPAGQSYECATPRHAVTAEEVEQGFFVPDTTWEVSAAGQSTRTYRINGGEVDLLVRDAALSATVVAEWKDADGDRFASAGDPVTFTYTVGNAGNVALTGLEAPDAGISLPFLAPGDTATATREHVLTAADVAGGSLAASAFEATARNGSKEVTATAEGQPLELKVQPAQPSKEPELTVQDLEDQTPPFDLGTAFKYRTGQKVSLAGLEYGQWYYVYLNKTGYRLGWMFPTTGDTVEFILPPEVRNGRDDVVVLDKDGRRVSFDRLQVTPKGEKI
glycan array binding signal (z-score) [1]: -0.849
glycan array binding signal (z-score) [2]: 1.3
glycan array binding signal (z-score) [3]: 0.318
glycan array binding signal (z-score) [4]: -0.478
glycan array binding signal (z-score) [5]: -0.252
glycan array binding signal (z-score) [6]: -0.849
glycan array binding signal (z-score) [7]: -0.021
glycan array binding signal (z-score) [8]: -0.733
glycan array binding signal (z-score) [9]: -0.563
glycan array binding signal (z-score) [10]: 0.062
glycan array binding signal (z-score) [11]: -0.51
glycan array binding signal (z-score) [12]: -0.643
glycan array binding signal (z-score) [13]: -0.544
glycan array binding signal (z-score) [14]: -0.625
glycan array binding signal (z-score) [15]: 2.48
glycan array binding signal (z-score) [16]: -0.46
glycan array binding signal (z-score) [17]: -0.685
glycan array binding signal (z-score) [18]: -0.337
glycan array binding signal (z-score) [19]: -0.719
glycan array binding signal (z-score) [20]: -0.337
glycan array binding signal (z-score) [21]: -0.689
glycan array binding signal (z-score) [22]: -0.637
glycan array binding signal (z-score) [23]: -0.441
glycan array binding signal (z-score) [24]: -0.172
glycan array binding signal (z-score) [25]: -0.278
glycan array binding signal (z-score) [26]: -0.321
glycan array binding signal (z-score) [27]: -0.915
glycan array binding signal (z-score) [28]: 3.28
glycan array binding signal (z-score) [29]: 0.256
glycan array binding signal (z-score) [30]: -0.013
glycan array binding signal (z-score) [31]: 1.16
glycan array binding signal (z-score) [32]: 2.56
glycan array binding signal (z-score) [33]: 1.91
glycan array binding signal (z-score) [34]: 0.486
glycan array binding signal (z-score) [35]: 3.4
glycan array binding signal (z-score) [36]: 3.4
glycan array binding signal (z-score) [37]: 2.86
glycan array binding signal (z-score) [38]: 3.44
glycan array binding signal (z-score) [39]: 3.28
glycan array binding signal (z-score) [40]: 3.95
glycan array binding signal (z-score) [41]: 3.32
glycan array binding signal (z-score) [42]: 3.29
glycan array binding signal (z-score) [43]: 3.49
glycan array binding signal (z-score) [44]: 3.65
glycan array binding signal (z-score) [45]: 3.9
glycan array binding signal (z-score) [46]: -0.534
glycan array binding signal (z-score) [47]: -0.274
glycan array binding signal (z-score) [48]: -0.131
glycan array binding signal (z-score) [49]: 1.3
